Results filed as inconclusive are left out. A call without a number means that no potency is given here. The source made the active and inactive calls. The call rests on the fitted dose curve; in most records, active means well fitted inhibition curve with a large enough effect; inconclusive means small, poorly fitted or top-dose-only effect; inactive means flat fitted curve, though single readings scatter.
target: Calcium and integrin-binding protein 1 (Homo sapiens) (UniProt Q99828); assay: Primary qHTS for Identification of Calcium Integrin Binding Protein 1 (CIB1) Competitor (AID 1508620); details: CIB1-GST / FITC-alphaIIb peptide fluorescence polarization; series mostly up to 57.7 µM;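 further: GST tagged CIB1 binding a fluorescein labelled alphaIIb integrin peptide tracer; top concentration of the series differs between compounds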
Sequence (Q99828 whole entry, looked up): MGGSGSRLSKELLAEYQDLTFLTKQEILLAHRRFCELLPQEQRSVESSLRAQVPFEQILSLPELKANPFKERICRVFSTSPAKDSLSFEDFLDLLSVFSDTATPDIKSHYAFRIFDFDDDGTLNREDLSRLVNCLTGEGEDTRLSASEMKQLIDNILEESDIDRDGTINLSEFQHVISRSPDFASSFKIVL
Outline: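 CIB1-GST (1 uM final) and compound incubated 15 min at room temperature before adding FITC-alphaIIb peptide tracer (100 nM final). Competition for binding read by fluorescence polarization (ex 480, em 540) after another 15 min at room temperature.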

| Structure (SMILES) | Potency |
| --- | --- |
| COc1cc([C@@H]2c3cc4c(cc3[C@@H](O[C@@H]3O[C@@H]5CO[C@@H](c6cccs6)O[C@@H]5[C@H](O)[C@@H]3O)[C@H]3COC(=O)[C@H]23)OCO4)cc(OC)c1O | inactive |
| C[C@H](NCc1ccc2c(c1)nc(NC(=O)c1ccc(-c3cn[nH]c3)s1)n2CCc1ccccc1)C(C)(C)C | inactive |
| C[C@@]12C(=O)OC(=O)[C@@]1(C)C1CCC2O1 | inactive |
| CC(=O)OCC(=O)[C@@]12N=C(C)O[C@H]1C[C@H]1[C@@H]3CCC4=CC(=O)C=C[C@]4(C)[C@@H]3[C@@H](O)C[C@@]12C | inactive |
| CC[C@H]1OC(=O)[C@H](C)[C@@H](O[C@H]2C[C@@](C)(OC)[C@@H](O)[C@H](C)O2)[C@H](C)[C@@H](O[C@@H]2O[C@H](C)C[C@H](N(C)C)[C@@H]2O)[C@](C)(OC)C[C@@H](C)C(=O)[C@H](C)[C@@H](O)[C@]1(C)O | inactive |
| CC(=O)C1=C(O)C=C2Oc3c(C(C)=O)c(O)c(C)c(O)c3C2(C)C1=O (stereo not given) | inactive |
| CNC(=O)c1ccc(Nc2cc(Nc3ccccc3S(=O)(=O)C(C)C)c3cc[nH]c3n2)nc1 | inactive |
| CC(=CC(=O)Nc1ccccc1C(=O)O)c1ccc2ccccc2c1 | inactive |
| Cc1nc(NC(=O)N2CCC[C@@H]2C(N)=O)sc1-c1ccnc(C(C)(C)C(F)(F)F)c1 | inactive |
| NC(=O)c1ncn([C@@H]2O[C@H](CO)[C@@H](O)[C@@H]2O)c1N | inactive |
| COc1cc(OC)c(C=CS(=O)(=O)Cc2ccc(OC)c(NCC(=O)O)c2)c(OC)c1 | inactive |
| C[C@]12CCC(=O)C=C1[C@@H]1CC1[C@H]1[C@H]3[C@@H]4C[C@H]4[C@@]4(CCC(=O)O4)[C@@]3(C)CC[C@H]12 (stereo not given in full) | inactive |
| COC(=O)C=CC(=O)OC | inactive |
| C[C@H](NCc1ccc(OCc2cccc(F)c2)cc1)C(N)=O | inactive |
| C[C@H](CCC(=O)O)[C@H]1CC[C@H]2[C@@H]3[C@H](O)C[C@@H]4C[C@H](O)CC[C@]4(C)[C@@H]3CC[C@]12C | inactive |
| COc1ccc(C(C)=O)c(O)c1 | inactive |
| CON=C(C(=O)N[C@@H]1C(=O)N2C(C(=O)O)=C(Cn3ccc(=N)n3CCO)CS[C@H]12)c1csc(N)n1 | inactive |
| CC(C)(C)[N+]([O-])=Cc1ccc(S(=O)(=O)O)cc1S(=O)(=O)O | inactive |
| CNC(=O)c1cccc(-c2ccc3c(N4CCOC[C@H]4C)nc(N4CCOC[C@H]4C)nc3n2)c1 | inactive |
| OCCN1C[C@H](O)[C@@H](O)[C@H](O)[C@@H]1CO | inactive |

— PubChem BioAssay (NCATS)
